The values that follow come from PubChem BioAssay (EPA / NIEHS).

Results filed as inconclusive are left out. Activity calls are given as the source filed them. Rule for the calls, unless noted: active = hit-call score of the fitted dose curve at least 0.9, where 1 is the maximum; inactive = score below 0.9.

Test [1] is described as follows: ATG_PBREM_CIS: Attagene CIS-FACTORIAL HepG2 Assay for human Phenobarbital-responsive Enhancer Module (PBREM) (AID 2282955). The conditions noted are these: HepG2 PBREM cis-reporter, Attagene multiplexed transcription; actives raise or lower the signal. Summed up: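 Fluorescence of labelled reporter cDNA fragments, resolved by capillary electrophoresis, gives mRNA induction in transfected HepG2 cells treated for 24 h; DMSO serves as negative control and baseline.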

For test [2], the target named is Paired box protein Pax-6 (Homo sapiens) (UniProt P26367). Kind of test: ATG_Pax6_CIS: Attagene CIS-FACTORIAL HepG2 Assay for human Paired Box 6 (PAX6) (AID 2282956). The conditions noted are these: HepG2 CIS-FACTORIAL PAX6 reporter transcription, RNA readout; actives raise or lower the signal. Summed up: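 Multiplexed cis-reporter HepG2 system; 24 h treatment; reporter mRNA read by RT-PCR/CE fluorescence; bidirectional fit vs DMSO.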
Paired box protein Pax-6 (Homo sapiens), sequence (P26367 whole entry, looked up): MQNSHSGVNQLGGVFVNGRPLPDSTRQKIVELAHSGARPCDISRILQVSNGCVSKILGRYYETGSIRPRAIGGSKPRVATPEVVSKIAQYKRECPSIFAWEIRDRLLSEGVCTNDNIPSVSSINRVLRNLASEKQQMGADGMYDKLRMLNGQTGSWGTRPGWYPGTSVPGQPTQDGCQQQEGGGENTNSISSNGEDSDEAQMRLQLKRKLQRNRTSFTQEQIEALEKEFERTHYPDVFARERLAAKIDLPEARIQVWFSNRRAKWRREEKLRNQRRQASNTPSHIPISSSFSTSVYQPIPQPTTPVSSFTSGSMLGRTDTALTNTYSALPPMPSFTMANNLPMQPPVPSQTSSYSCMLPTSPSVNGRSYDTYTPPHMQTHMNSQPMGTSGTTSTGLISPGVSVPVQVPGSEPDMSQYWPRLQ

Test [3] can be described thus: ATG_PXRE_CIS: Attagene CIS-FACTORIAL HepG2 Assay for human Pregnane X Receptor Element (PXRE) (AID 2282957). The settings on record: HepG2 Attagene CIS-FACTORIAL PXRE reporter, mRNA; actives raise or lower the signal. Summed up:
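Cells: HepG2, transiently transfected reporter units under cis promoter control. Exposure: 24 h. Detection: reporter mRNA via RT-PCR/CE fluorescence; bidirectional fitting, DMSO-referenced.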

Test [4] is described as follows: ATG_PPRE_CIS: Attagene CIS-FACTORIAL HepG2 Assay for human Peroxisome Proliferator-activated Response Element (PPRE) (AID 2282958). The settings on record: HepG2 PPRE cis-element reporter, Attagene transcription factor profiling; actives raise or lower the signal. Summed up: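 Cells are first transfected transiently with the multiplexed reporter library, then dosed for 24 h. Total RNA is reverse-transcribed, amplified, fluorescently end-labeled and HpaI-cut before capillary electrophoresis; activity is fitted bidirectionally against DMSO controls.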

The nature of test [5]: ATG_Sox_CIS: Attagene CIS-FACTORIAL HepG2 Assay for human SRY-box transcription factor (SOX) (AID 2282960). The conditions noted are these: HepG2 Attagene cis-factorial SOX reporter, mRNA; actives raise or lower the signal. The method in brief: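 Transient MRTU transfection of HepG2; 24 h compound incubation; TriZol RNA, oligo(dT) RT, PCR, 6-FAM primer extension, HpaI cut, CE. Bidirectional fit, DMSO = baseline.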

The target in test [6] is Transcription factor Sp1 (Homo sapiens) (UniProt P08047). In words: ATG_Sp1_CIS: Attagene CIS-FACTORIAL HepG2 Assay for human Specificity Protein 1 (Sp1) (AID 2282961). The conditions noted are these: HepG2 Sp1 cis-reporter transcription, actives raise or lower the signal. The method in brief:
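Endogenous Sp1 activity was gauged in human liver HepG2 cells bearing transfected reporter units under a cis-regulating promoter. After 24 h dosing, reporter mRNA was quantified by RT-PCR with capillary electrophoresis, and activity fitted bidirectionally versus DMSO.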

Test [7] can be described thus: ATG_SREBP_CIS: Attagene CIS-FACTORIAL HepG2 Assay for human Sterol Regulatory Element Binding (SREBP) (AID 2282962). The settings on record: HepG2 Attagene cis-factorial SREBP reporter, mRNA; actives raise or lower the signal. The method in brief: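 mRNA induction of transfected cis-promoter reporters in HepG2 cells, 24 h post-dose. Detection: RT-PCR with 6-FAM-labelled products, HpaI digest, capillary electrophoresis. DMSO served as negative control and baseline.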

The target in test [8] is Signal transducer and activator of transcription 3 (Homo sapiens) (UniProt P40763). Kind of test: ATG_STAT3_CIS: Attagene CIS-FACTORIAL HepG2 Assay for human Signal Transducer and Activator of Transcription 3 (STAT3) (AID 2282963). The settings on record: HepG2, Attagene cis-factorial STAT3 reporter transcription; actives raise or lower the signal. Summed up: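 Endogenous STAT3-responsive cis-element activity was read in transiently transfected HepG2 cells after 24 h treatment. Reporter transcripts were quantified via RT-PCR and capillary electrophoresis, with DMSO as negative control and bidirectional curve fitting.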
Signal transducer and activator of transcription 3 (Homo sapiens), sequence (P40763 whole entry, looked up): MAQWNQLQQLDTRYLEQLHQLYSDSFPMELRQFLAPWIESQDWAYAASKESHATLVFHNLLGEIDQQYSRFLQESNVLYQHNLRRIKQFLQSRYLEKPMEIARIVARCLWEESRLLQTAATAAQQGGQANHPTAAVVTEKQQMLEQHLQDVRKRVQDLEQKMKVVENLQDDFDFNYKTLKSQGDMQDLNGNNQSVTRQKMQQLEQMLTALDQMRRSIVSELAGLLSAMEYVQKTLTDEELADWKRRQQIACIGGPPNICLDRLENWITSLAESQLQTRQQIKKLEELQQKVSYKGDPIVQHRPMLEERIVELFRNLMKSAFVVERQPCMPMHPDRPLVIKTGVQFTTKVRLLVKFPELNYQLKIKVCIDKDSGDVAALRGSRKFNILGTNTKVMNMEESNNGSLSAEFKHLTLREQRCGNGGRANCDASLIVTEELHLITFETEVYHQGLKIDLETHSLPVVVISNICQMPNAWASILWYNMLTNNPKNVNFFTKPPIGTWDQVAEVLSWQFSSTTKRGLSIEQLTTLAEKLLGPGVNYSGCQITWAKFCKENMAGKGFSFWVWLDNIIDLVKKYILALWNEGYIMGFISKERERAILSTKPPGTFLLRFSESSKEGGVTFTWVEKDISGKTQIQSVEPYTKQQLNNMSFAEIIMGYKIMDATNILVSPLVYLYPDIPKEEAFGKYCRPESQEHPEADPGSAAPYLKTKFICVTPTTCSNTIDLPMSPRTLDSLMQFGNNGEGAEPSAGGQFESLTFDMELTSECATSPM

Test [9] is described as follows: ATG_TA_CIS: Attagene CIS-FACTORIAL HepG2 Assay for human TA Basal Promoter (AID 2282964). The settings on record: HepG2 Attagene CIS-factorial TA basal promoter reporter; actives raise or lower the signal. Summed up:
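Read-out: fluorescent reporter-transcript fragments resolved by capillary electrophoresis after RT-PCR and HpaI digestion. Source: HepG2 cells carrying transiently transfected multi-reporter cis constructs, treated 24 h. Endpoint fitted bidirectionally relative to DMSO.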

Test [10] is described as follows: ATG_TCF_b_cat_CIS: Attagene CIS-FACTORIAL HepG2 Assay for human T-Cell-Factor with beta-catenin (TCF/b-cat) (AID 2282965). The conditions noted are these: HepG2 TCF/beta-catenin cis-reporter transcription, actives raise or lower the signal. Summed up:
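Endogenous TCF/LEF activity read as reporter transcript level via RT-PCR and capillary electrophoresis fluorescence in transfected HepG2, 24 h exposure; gain or loss of signal fitted against DMSO controls.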

Test [11] in a line: ATG_TAL_CIS: Attagene CIS-FACTORIAL HepG2 Assay for human TAL Basal Promoter (AID 2282966).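 Note: background control endpoint measuring basal TAL promoter reporter mRNA not a specific factor.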 The conditions noted are these: HepG2 Attagene cis-factorial TAL promoter reporter; actives raise or lower the signal. Summed up:
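RT-PCR plus capillary electrophoresis quantifies reporter mRNA induction in transiently transfected HepG2 cells after 24 h chemical treatment. DMSO serves as negative control and baseline for bidirectional fitting.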

Test [12] can be described thus: ATG_TGFb_CIS: Attagene CIS-FACTORIAL HepG2 Assay for human Transforming Growth Factor (TGF) (AID 2282967). The conditions noted are these: HepG2 Attagene CIS TGFb reporter, mRNA transcription; actives raise or lower the signal. The method in brief:
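Transient MRTU transfection of HepG2 (FuGene 6). Dose 24 h. TriZol RNA, oligo(dT) RT, PCR, 6-FAM primer extension, HpaI cut, CE. Bidirectional fit, DMSO = baseline.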

The nature of test [13]: ATG_VDRE_CIS: Attagene CIS-FACTORIAL HepG2 Assay for human Vitamin D Receptor Element (VDRE) (AID 2282968). The conditions noted are these: HepG2 VDRE cis-reporter transcription, actives raise or lower the signal. Summed up: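 Reporter mRNA induction, quantified by capillary electrophoresis of fluorescently labelled RT-PCR products, was read 24 h after dosing HepG2 cells carrying transiently transfected cis-regulated reporter units; gain or loss relative to DMSO.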

The target of test [14] is Estrogen receptor (Homo sapiens) (UniProt P03372). In words: ATG_ERa_TRANS: Attagene TRANS-FACTORIAL HepG2 Assay for human Estrogen Receptor alpha (ERa) (AID 2282970; active = hit-call score of the fitted dose curve at least 0.9, where 1 is the maximum). The conditions noted are these: HepG2 Attagene TRANS ERa GAL4 reporter, mRNA. Summed up:
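Cells: HepG2, transiently transfected. Construct: GAL4-UAS reporter units regulated by exogenous NR-Gal4 chimeras. Time: 24 h. Detection: reporter mRNA by RT-PCR, capillary electrophoresis, fluorescence. Baseline: DMSO, upward fitting.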

The target of test [15] is Steroid hormone receptor ERR1 (Homo sapiens) (UniProt P11474). Kind of test: ATG_ERRa_TRANS: Attagene TRANS-FACTORIAL HepG2 Assay for human Estrogen-Related Receptor alpha (ERRa) (AID 2282971; active = hit-call score of the fitted dose curve at least 0.9, where 1 is the maximum). The conditions noted are these: HepG2 Attagene TRANS reporter, ERRa transactivation. Summed up: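 Reporter transcripts from ERRa-Gal4 chimera activity measured in transiently transfected human HepG2 cells 24 hours after dosing, using RT-PCR with 6-FAM primer extension, HpaI digestion and capillary electrophoresis; DMSO is baseline.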
Steroid hormone receptor ERR1 (Homo sapiens), sequence (P11474 whole entry, looked up, the tested form may be a part): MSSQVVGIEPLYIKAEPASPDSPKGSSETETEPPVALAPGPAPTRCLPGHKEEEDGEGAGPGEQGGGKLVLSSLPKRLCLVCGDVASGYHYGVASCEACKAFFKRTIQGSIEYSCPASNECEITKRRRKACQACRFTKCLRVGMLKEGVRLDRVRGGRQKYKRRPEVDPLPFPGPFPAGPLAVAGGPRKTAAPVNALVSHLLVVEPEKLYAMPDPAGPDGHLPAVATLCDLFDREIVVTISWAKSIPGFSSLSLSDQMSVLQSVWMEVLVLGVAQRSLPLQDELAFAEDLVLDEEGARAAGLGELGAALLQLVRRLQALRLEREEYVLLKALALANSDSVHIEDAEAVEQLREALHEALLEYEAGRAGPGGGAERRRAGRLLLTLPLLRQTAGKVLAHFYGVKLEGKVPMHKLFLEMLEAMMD

The target of test [16] is X-box-binding protein 1 (Homo sapiens) (UniProt P17861). In words: ATG_Xbp1_CIS: Attagene CIS-FACTORIAL HepG2 Assay for human X-box Binding Protein 1 (XBP1) (AID 2282972). The conditions noted are these: HepG2 XBP1 cis-element reporter, Attagene multiplex; actives raise or lower the signal. The method in brief: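 Fluorescence-labelled cDNA fragments from reporter transcripts, separated by capillary electrophoresis, give the signal. Source: HepG2 cells transfected with promoter-driven reporter units, harvested 24 h post-dose. DMSO served as reference for bidirectional curve fitting.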
X-box-binding protein 1 (Homo sapiens), sequence (P17861 whole entry, looked up, the tested form may be a part): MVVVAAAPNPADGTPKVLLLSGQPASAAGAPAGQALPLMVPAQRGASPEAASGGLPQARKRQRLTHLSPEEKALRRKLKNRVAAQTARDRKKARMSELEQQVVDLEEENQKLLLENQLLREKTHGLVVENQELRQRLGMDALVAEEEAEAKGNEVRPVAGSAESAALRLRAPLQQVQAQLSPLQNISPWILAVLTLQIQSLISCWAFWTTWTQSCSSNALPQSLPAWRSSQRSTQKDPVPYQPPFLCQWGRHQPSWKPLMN

Test [17] is described as follows: ATG_M_19_TRANS: Attagene TRANS-FACTORIAL HepG2 Assay for M19 Transcription Factor (Internal Marker) (AID 2282974; active = hit-call score of the fitted dose curve at least 0.9, where 1 is the maximum). The settings on record: HepG2 Attagene TRANS-FACTORIAL M19 internal marker reporter. The method in brief: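 Cells: human HepG2, transiently transfected with multiplexed reporter transcription units. Exposure: 24 h. Detection: RT-PCR of reporter mRNA with capillary electrophoresis. Analysis: gain-of-signal vs DMSO.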

Test [18] addresses Nuclear receptor subfamily 1 group I member 3 (Homo sapiens) (UniProt Q14994). In words: ATG_CAR_TRANS: Attagene TRANS-FACTORIAL HepG2 Assay for human Constitutive Androstane Receptor (CAR) (AID 2282969; active = hit-call score of the fitted dose curve at least 0.9, where 1 is the maximum;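 note: activators raise reporter mRNA above DMSO so AC50 marks induction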). The settings on record: HepG2 Attagene TRANS-FACTORIAL CAR reporter. Summed up:
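Readout is reporter mRNA induction, quantified by fluorescent primer extension and capillary electrophoresis after RT-PCR. Cells were HepG2 transiently carrying chimeric NR-Gal4 constructs with GAL4-UAS reporters, treated for 24 h; activity scored upward from DMSO.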

Test [19] is described as follows: ATG_GAL4_TRANS: Attagene TRANS-FACTORIAL HepG2 Assay for GAL4 (Internal Marker) (AID 2282976; active = hit-call score of the fitted dose curve at least 0.9, where 1 is the maximum). The settings on record: HepG2 Attagene TRANS GAL4 internal marker reporter. Summed up:
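In transfected human HepG2 liver cells dosed 24 h, GAL4 reporter mRNA serves as a baseline marker. Detection by RT-PCR with fluorescent capillary electrophoresis, activity fitted upward relative to DMSO.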

A short description of test [20]: ATG_RORE_CIS: Attagene CIS-FACTORIAL HepG2 Assay for human RAR-related Orphan Receptor Element (RORE) (AID 2282959). The conditions noted are these: HepG2 Attagene cis-factorial RORE reporter, mRNA; actives raise or lower the signal. The method in brief: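 Cells were HepG2 carrying transfected cis-regulated reporter constructs, dosed for 24 hours. Total RNA was reverse-transcribed and reporter cDNA amplified, fluorescently labeled and sized by capillary electrophoresis. Activity was fitted bidirectionally relative to DMSO.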

Estrogen receptor (Homo sapiens), sequence (P03372 whole entry, looked up, the tested form may be a part): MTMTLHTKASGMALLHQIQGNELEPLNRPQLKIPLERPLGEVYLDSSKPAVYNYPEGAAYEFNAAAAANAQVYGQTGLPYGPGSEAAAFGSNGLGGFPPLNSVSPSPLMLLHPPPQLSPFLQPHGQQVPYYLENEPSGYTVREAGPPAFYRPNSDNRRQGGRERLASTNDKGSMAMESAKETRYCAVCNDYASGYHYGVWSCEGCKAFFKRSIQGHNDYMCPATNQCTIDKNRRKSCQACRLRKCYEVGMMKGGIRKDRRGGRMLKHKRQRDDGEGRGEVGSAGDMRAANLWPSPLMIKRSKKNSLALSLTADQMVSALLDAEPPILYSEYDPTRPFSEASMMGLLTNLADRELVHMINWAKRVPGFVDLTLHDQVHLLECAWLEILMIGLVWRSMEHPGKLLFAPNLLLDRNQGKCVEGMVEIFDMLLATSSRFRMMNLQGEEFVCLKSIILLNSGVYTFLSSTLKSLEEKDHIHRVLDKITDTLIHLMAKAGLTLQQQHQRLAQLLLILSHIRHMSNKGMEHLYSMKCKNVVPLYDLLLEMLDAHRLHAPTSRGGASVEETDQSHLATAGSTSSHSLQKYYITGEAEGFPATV
Transcription factor Sp1 (Homo sapiens), sequence (P08047 whole entry, looked up): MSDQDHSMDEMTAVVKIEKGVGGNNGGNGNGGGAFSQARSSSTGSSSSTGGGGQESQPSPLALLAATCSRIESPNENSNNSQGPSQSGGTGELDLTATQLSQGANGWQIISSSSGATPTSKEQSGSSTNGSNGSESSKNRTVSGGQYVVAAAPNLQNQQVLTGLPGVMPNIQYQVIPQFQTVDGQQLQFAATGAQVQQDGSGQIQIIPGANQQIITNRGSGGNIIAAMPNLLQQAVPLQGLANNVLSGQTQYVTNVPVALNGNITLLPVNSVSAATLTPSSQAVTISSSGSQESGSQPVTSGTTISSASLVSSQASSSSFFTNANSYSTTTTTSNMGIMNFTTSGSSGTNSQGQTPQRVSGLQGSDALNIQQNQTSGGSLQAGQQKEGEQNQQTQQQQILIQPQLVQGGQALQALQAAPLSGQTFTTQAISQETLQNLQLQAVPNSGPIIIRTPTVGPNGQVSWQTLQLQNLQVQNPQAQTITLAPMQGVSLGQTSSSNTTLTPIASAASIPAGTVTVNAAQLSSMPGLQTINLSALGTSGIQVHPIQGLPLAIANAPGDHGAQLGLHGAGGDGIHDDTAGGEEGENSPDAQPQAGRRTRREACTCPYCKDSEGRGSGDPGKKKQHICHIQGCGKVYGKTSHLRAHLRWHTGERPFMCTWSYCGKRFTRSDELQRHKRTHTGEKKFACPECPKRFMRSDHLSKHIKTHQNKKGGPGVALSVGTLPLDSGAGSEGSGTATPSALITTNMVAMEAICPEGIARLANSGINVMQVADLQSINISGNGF
Nuclear receptor subfamily 1 group I member 3 (Homo sapiens), sequence (Q14994 whole entry, looked up, the tested form may be a part): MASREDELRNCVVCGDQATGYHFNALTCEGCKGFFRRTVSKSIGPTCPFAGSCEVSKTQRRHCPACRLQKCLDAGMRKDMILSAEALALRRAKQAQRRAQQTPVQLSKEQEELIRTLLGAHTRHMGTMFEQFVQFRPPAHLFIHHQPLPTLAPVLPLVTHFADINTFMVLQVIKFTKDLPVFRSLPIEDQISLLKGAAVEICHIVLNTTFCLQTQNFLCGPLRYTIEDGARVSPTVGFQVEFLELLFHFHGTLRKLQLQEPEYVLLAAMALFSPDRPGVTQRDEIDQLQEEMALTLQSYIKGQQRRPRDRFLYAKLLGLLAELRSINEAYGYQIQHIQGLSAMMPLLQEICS

For `OCCCc1ccccc1`, the outcome in test [1], in [2], in test [3], in test [4], in [5] and in test [6] was inactive. Also, the call in test [7], in test [8], in [9], in test [10], in [11] and in test [12] was inactive. The compound was classed as inactive in test [13], in test [14], in [15], in test [16] and in test [17].
On to `C=C[Si](OCCOC)(OCCOC)OCCOC`, for which the result in [1], in test [2], in [4], in test [5], in test [6] and in test [7] was inactive. Besides, the outcome in [8], in test [9], in test [10], in [11], in test [18] and in test [14] was inactive. In addition, the call in [16] and in test [19] was inactive. For the same compound, the half-maximal activity concentration (AC50) (usually the concentration at which the activity in the assay is half-maximal) was 1.74 µM (active) in test [3] and 5.92 µM (active) in [13].
In the case of `C=Cc1ccc(OC(C)=O)cc1`, the outcome in test [1], in test [2], in [3], in [4], in test [5] and in test [6] was inactive. Moreover, the result in test [7], in [8], in [9], in test [10], in test [11] and in test [12] was inactive. For the same compound, the result in test [13], in test [18] and in [17] was inactive. The AC50 in [14] was 31.6 µM (active); in [16] it was 53.7 µM (active).
Regarding `CCCC1CCCC(=O)O1` (stereo not given), the result in [1], in test [2], in test [3], in [20], in test [5] and in test [7] was inactive. Also, the result in [8], in test [9], in test [10], in test [11], in [12] and in [18] was inactive. Further, the outcome in [14] and in test [16] was inactive. Also, the AC50 in test [4] is 11 µM (active).
